The sample as a whole holds a higher share of hits than the screen did.
GALK inhibitor – inhibits human galactokinase. P51570. recombinant GALK, Kinase-Glo ATP luminescence, 1 h. Potency, µM (titrated, usually from 57.5 µM), for inactives: at the top dose activity, negative = inhibition, usual class: inhibitors. 44,000 tested, under 10 active. AID 1347072;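 note: plate controls were full GALK reaction for no effect and reaction lacking GALK for full effect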
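Luminescent ATP-depletion readout (Kinase-Glo Plus, 10 min) after 1 h RT reaction of 5 nM GALK, 35 uM ATP, 100 uM galactose, pH 8.0 HEPES buffer. Decreased kinase activity scored as inhibition.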
NTMT1 inhibitor – NTMT1 methyltransferase inhibition; Q9BV86; NTMT1 MTase-Glo SAH luminescence, purified enzyme; Potency, µM (top dose mostly 114 µM), for the others: at the top dose activity change, negative = inhibition, most hits filed as inhibitors; 59,000 tested, 2.5% active; AID 1645870;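 note: potency is the fitted concentration of half-maximal effect; plate controls were DMSO vehicle for no effect and no enzyme for full effect; nearly all actives have a fitted effect of over 65% in size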
FH mod – Identification of activators of human fumarate hydratase by quantitative high-throughput screening | Fumarate hydratase, mitochondrial (Homo sapiens), P07954 | FH coupled MDH/diaphorase resazurin fluorescence, 15 min | Potency, µM (top dose mostly 79.9 µM), for the others: at the top dose activity change, negative = inhibition, hits mostly inhibitors | 54,000 tested, 0.22% active | AID 1347055, 2019; note: potency is the fitted concentration of half-maximal effect; % is set by controls: 0 for no effect and ±100 for the full control effect; the screen sought activators but most active calls are inhibition curves; nearly all actives have a fitted effect of over 45% in size
B2AR arrestin ag – agonists recruiting beta-arrestin to human beta2-adrenergic receptor | P07550 | HTLA Tango cells, beta-arrestin recruitment, luciferase luminescence, 18 h | Potency, µM (doses to about 46.1 µM), actives largely listed as activators | 44,000 tested, under 10 active;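 note: potency is the fitted concentration of half-maximal effect; 0% = DMSO and full agonism = EC100 isoproterenol or metaproterenol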
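Tango cell line, 1% FBS DMEM; cpd titration up to 46 microM; 18 hr, 37 degrees C, 5% CO2. Luciferin/ATP substrate mix added, 15 min RT, luminescence. %Activity, CRC fitting, curve-class categorization.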
GALC G270D act – raises human GALC G270D mutant activity in cells; 145M-Twi-hGALC-G270D cells (Twitcher mouse brain line with human GALC G270D), HMU-beta-Gal fluorescence, 48 h; Potency, µM (top dose mostly 57.5 µM), actives largely listed as activators; 45,000 tested, 0.1% active; AID 1159614; note: potency is the fitted concentration of half-maximal effect; 0% is about no effect; nearly all actives have a fitted effect of over 65% in size
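Brain-derived Twitcher mouse 145M-Twi cells stably expressing human GALC-G270D or wild-type GALC, treated live, then residual GALC activity read by fluorescence of HMU-b-Gal substrate (0.1 mM final) in citrate-phosphate buffer pH 5.2 with sodium taurocholate. Signal increase indicates enhancement.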
PTAP-TSG101 blk – inhibitors of HIV-1 PTAP binding to human TSG101, validation; 44,000 tested, under 10 active; Potency, µM (highest dose often 115 µM), usual class: inhibitors; Q99816; Fluorescence polarization, FITC-PTAP peptide/Tsg101, 20 min; note: potency is the fitted concentration of half-maximal effect; 0% is about no effect
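FITC-labeled PTAP peptide (50 nM final) binding to Tsg101 binding domain (10 uM final) read by fluorescence polarization after 20 min at r.t. in HEPES pH 7.5 buffer. Actives by CRC class, <25 µM.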
CLK4 inh-1 – inhibits human CLK4 kinase in Kinase-Glo confirmation; shares compounds with NTMT1 inhibitor; recombinant Clk4, Kinase-Glo ATP luminescence, 4.5 h; Potency, µM (top dose mostly 76.9 µM), for the others: at the top dose activity, negative = inhibition, most hits filed as inhibitors; 90 tested, 90% active
CLK4 inh-2 – inhibitors of human CLK4 kinase, SAR round 2; Potency, µM, most hits filed as inhibitors; 65 tested, 100% active; shares compounds with NTMT1 inhibitor; Reaction Biology kinase assay, 10 uM ATP; calls by dose curve
DYRK1A inh – inhibitors of human DYRK1A kinase; 65 tested, 90% active; Reaction Biology kinase assay, 10 uM ATP; shares compounds with NTMT1 inhibitor; Potency, µM, usual class: inhibitors;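 active = compounds that showed inhibition of Dyrk1a and received a fitted potency; inactive = compounds that showed no inhibition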
CLK2 RBC – inhibitors of human CLK2 kinase; shares compounds with NTMT1 inhibitor; Reaction Biology kinase assay, 10 uM ATP; Potency, µM, usual class: inhibitors; 65 tested, 90% active; AID 504427;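 active = compound that inhibits Clk2 kinase in the dose series, with an IC50 potency reported; inactive = no inhibition seen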
CLK3 RBC – blocks human CLK3 kinase activity; shares compounds with NTMT1 inhibitor; recombinant CLK3 kinase assay, 10 uM ATP; Potency, µM, actives largely listed as inhibitors; 65 tested, 40% active; AID 504428;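 active = compounds that inhibited Clk3 enough in the ten-dose series to give a half-maximal potency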
DYRK1B inh – blocks human DYRK1B kinase activity | shares compounds with NTMT1 inhibitor | Recombinant Dyrk1b kinase assay, 10 uM ATP | Potency, µM, hits mostly inhibitors | 65 tested, 80% active;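 active = compounds whose dose response shows an inhibitor phenotype against the kinase Dyrk1b; inactive = compounds showing no inhibitor phenotype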
CLK1 RBC – blocks human CLK1 kinase activity | shares compounds with NTMT1 inhibitor | recombinant Clk1 kinase assay, 10 uM ATP | Potency, µM, hits mostly inhibitors | 65 tested, 90% active | AID 504430;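 active = compounds that block the splicing kinase Clk1 enough to give a fitted half-inhibition concentration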
Sfp PPTase inh – Sfp PPTase inhibition, chemistry optimization | shares compounds with NTMT1 inhibitor | purified Sfp PPTase enzyme activity, qHTS | Potency, µM (highest dose often 114 µM), inactives show at the highest dose activity change, negative = inhibition, actives largely listed as inhibitors | 230 tested, 78% active | AID 540350
Bsub HM489 growth – B. subtilis HM489 growth inhibition; shares compounds with NTMT1 inhibitor; B. subtilis HM489 (acpS-) growth, BacTiter-Glo, 5 h; 220 tested, 50% active; Potency, µM (highest dose often 114 µM), inactives show at the top dose activity change, negative = inhibition, actives largely listed as inhibitors
Sfp gel opt – inhibits B. subtilis Sfp PPTase in gel assay; shares compounds with NTMT1 inhibitor; purified Sfp PPTase, gel-based product detection; Potency, µM (titrated, usually from 250 µM), for inactives: top-dose activity change, negative = inhibition, most hits filed as inhibitors; 220 tested, 54% active; AID 540355
Sfp gel – confirmation of Bacillus subtilis Sfp PPTase inhibitors; 45 tested, 90% active; purified Sfp PPTase, gel-based product detection; AID 602362; shares compounds with NTMT1 inhibitor; Potency, µM (top dose mostly 250 µM), inactives show at the top dose activity change, negative = inhibition, most hits filed as inhibitors
Sfp SAR2 – inhibits B. subtilis Sfp PPTase in second SAR round; 230 tested, 87% active; Potency, µM (highest dose often 57.1 µM), inactives show at the top dose activity change, negative = inhibition, hits mostly inhibitors; shares compounds with NTMT1 inhibitor; purified Sfp enzyme, PPTase activity, qHTS
hGST A1-1 inh – inhibits hGST A1-1 in Sfp inhibitor counter-screen; 55 tested, under 10 active; hGST A1-1 enzyme activity counter-screen, qHTS; Potency, µM (highest dose often 114 µM), for the others: top-dose activity change, negative = inhibition, hits mostly inhibitors; shares compounds with NTMT1 inhibitor
HSD17B4 inh – counter-screen for HPGD inhibitors: human HSD17B4 inhibition | Potency, µM (doses to about 57.1 µM), without a hit: top-dose activity change, negative = inhibition, hits mostly inhibitors | 230 tested, 10% active | shares compounds with NTMT1 inhibitor | purified HSD17B4, estradiol/NAD+, NADH fluorescence
Target sequence (P51659 whole entry, looked up): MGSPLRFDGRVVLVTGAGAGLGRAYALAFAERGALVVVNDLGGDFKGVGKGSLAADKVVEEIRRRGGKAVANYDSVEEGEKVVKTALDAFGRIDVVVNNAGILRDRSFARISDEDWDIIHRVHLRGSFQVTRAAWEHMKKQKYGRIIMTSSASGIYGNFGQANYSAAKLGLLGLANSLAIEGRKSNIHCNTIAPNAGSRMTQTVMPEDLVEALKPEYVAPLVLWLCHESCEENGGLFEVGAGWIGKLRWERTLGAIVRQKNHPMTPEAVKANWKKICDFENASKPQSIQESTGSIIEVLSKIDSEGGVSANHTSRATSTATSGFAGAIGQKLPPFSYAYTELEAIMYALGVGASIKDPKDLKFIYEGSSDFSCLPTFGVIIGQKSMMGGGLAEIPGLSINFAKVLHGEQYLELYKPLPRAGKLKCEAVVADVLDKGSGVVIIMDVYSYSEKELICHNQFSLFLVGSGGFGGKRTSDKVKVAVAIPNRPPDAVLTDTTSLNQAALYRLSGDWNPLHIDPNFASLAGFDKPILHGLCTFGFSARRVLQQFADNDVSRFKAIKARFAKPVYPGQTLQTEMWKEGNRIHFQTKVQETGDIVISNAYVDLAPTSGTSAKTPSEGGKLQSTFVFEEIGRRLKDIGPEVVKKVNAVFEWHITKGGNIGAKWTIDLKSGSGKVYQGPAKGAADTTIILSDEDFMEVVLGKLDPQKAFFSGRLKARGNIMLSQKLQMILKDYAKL
ALDH1A1 counter – counter-screen for HPGD inhibitors: human ALDH1A1 inhibition | Potency, µM (series often up to 57.1 µM), without a hit: at the highest dose activity change, negative = inhibition, actives largely listed as inhibitors | 230 tested, 93% active | recombinant ALDH1A1, NADH fluorescence, propionaldehyde/NAD+ | shares compounds with NTMT1 inhibitor
NNMT inh – human NNMT inhibition, NTMT1 counter-screen. shares compounds with NTMT1 inhibitor. NNMT MTase-Glo luminescence, SAH detection. Potency, µM (titrated, usually from 57.1 µM), for the others: at the highest dose activity, negative = inhibition, actives largely listed as inhibitors. 120 tested, 10% active. AID 1645878
Starred values were filed as active, the others as inactive; i = inactive; ? = inconclusive; · = no result shown; ! = a repeat was not active; [ ] = dose if it differs, or a comment. Unless noted, calls come from the whole dose curve; as a rule, active = well fitted curve in the direction sought with a large enough effect; inconclusive = small, poorly fitted or top-dose-only effect, or another doubt; inactive = no such curve, though single readings can be large; an effect the other way counts as inactive or inconclusive.

SMILES	GALK inhibitor	NTMT1 inhibitor	FH mod	B2AR arrestin ag	GALC G270D act	PTAP-TSG101 blk	others
Cc1cc(C)nc(NC(=S)N2CCN(c3ccc(Cl)cc3Cl)CC2)c1	·	·	·	·	·	·	Sfp PPTase inh=1.2µM*;Bsub HM489 growth=8.3µM*;Sfp gel opt=3.2µM*;Sfp gel=3.8µM*;Sfp SAR2=1µM*;hGST A1-1 inh=2.4µM*;HSD17B4 inh=5%;ALDH1A1 counter=17µM*
CC(C)C[C@H](CO)Nc1nc(S[C@@H](C)c2ccccc2)nc2nc(N)sc12	·	3%[57.5 µM]	?	·	·	·
CC(=O)C1=CCC2C3CCC4CC(O[C@@H]5O[C@H](CO)[C@@H](O[C@@H]6O[C@@H](C)[C@H](O)[C@@H](O)[C@H]6O)[C@H](O)[C@H]5O[C@@H]5O[C@H](CO)[C@@H](O)[C@H](O)[C@H]5O)CCC4(C)C3CCC12C (stereo partly specified)	·	-11%[12.6 µM]	1%[20.6 µM]	·	·	·
Cc1cc(C(C)(C)C)c(O)c(C(C)(C)C)c1	·	32%[57.5 µM]	-3%[53.3 µM]	·	i	·
Cc1cccc(-n2c3nc(=O)n(C)c(=O)c-3cc3ccc(Cl)cc32)c1C	0%	-15%	5%	i	i	i
OCc1ccc(-c2ccc3ncnc(N4CCOCC4)c3c2)o1	·	-14%	·	·	·	·	CLK4 inh-1=0.52µM*;CLK4 inh-2=1.1*;DYRK1A inh=15µM*;CLK2 RBC=14µM*;CLK3 RBC=i;DYRK1B inh=15µM*;CLK1 RBC=5.3µM*
COc1cccc(Nc2ncc3nc(-c4cn(C)c5ccccc45)c(=O)n(CCC#N)c3n2)c1	·	·	·	·	·	·	CLK4 inh-1=?
CCCCN(CC)C(=O)c1cc2c(=O)n3cccc(C)c3nc2n1C	0%	-14%	-4%	i	i	i
C=Cc1cc2oc(-c3ccc(O)c(F)c3)nc2cc1O	·	28µM*	?	·	·	·	NNMT inh=?
c1ccc(CNc2nc(-c3cccs3)nc3ccccc23)cc1	·	5%	·	·	·	·
CC(=O)Nc1cc2c(s1)CNCC2	·	6%	·	·	·	·
Cc1cc(C)nc(NC(=S)N2CCN(c3ccccn3)CC2)c1	·	?	·	·	·	·	Sfp PPTase inh=3.7µM*!;Bsub HM489 growth=?;Sfp gel opt=32µM*!;Sfp SAR2=16µM*;HSD17B4 inh=-21%;ALDH1A1 counter=27µM*
Cc1ccc(S(=O)(=O)Nc2ccc(OC(F)(F)F)cc2C(=O)Nc2nc(-c3ccccc3)cs2)cc1	·	-3%	·	·	·	·
CCOc1ccc(CCNC(=O)c2ccccc2)cc1OCC	·	4%	·	·	·	·
S=C(Nc1cc(Cl)ccn1)N1CCN(c2ccc3ccccc3n2)CC1	·	?	·	·	·	·	Sfp PPTase inh=?;Bsub HM489 growth=26µM*;Sfp gel opt=?;Sfp SAR2=7.2µM*;HSD17B4 inh=-23%;ALDH1A1 counter=i
Cc1cc(C)nc(NC(=S)N2CCN(c3nccc(C(F)(F)F)n3)CC2)c1	·	?	·	·	·	·	Sfp PPTase inh=2.1µM*;Bsub HM489 growth=?;Sfp gel opt=3.2µM*;Sfp SAR2=1.1µM*;HSD17B4 inh=?;ALDH1A1 counter=17µM*
Cc1noc(C)c1-c1ccc2ncnc(NCC3CCN(C)CC3)c2c1	·	-13%	·	·	·	·
Cc1ccnc(NC(=S)N2CCc3ccccc3C2)c1	·	?	·	·	·	·	Sfp PPTase inh=9.4µM*;Bsub HM489 growth=33µM*;Sfp gel opt=3.2µM*;Sfp SAR2=1µM*;HSD17B4 inh=47%;ALDH1A1 counter=3µM*

Bioassay records (PubChem)
